Hits are enriched below; roughly 1.7% of the tested compounds scored in any of these assays.
KCNH2 3.1 block: qHTS for Inhibitors of KCHN2 3.1: Mutant qHTS. Potassium voltage-gated channel subfamily H member 2, brain isoform KCNH2 3.1 (human). U2OS KCNH2 3.1, thallium flux FluxOr; stronger effect = lower value. activity change, % (tested at about 1.8 µM). actives 0.95% (n = 340,000). AID 720553, 2013;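 active = maximum activity change below -70%; inconclusive = maximum activity change from -70% to -50%; inactive = maximum activity change above -50%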;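 note: thallium influx rate constant from kinetic fluorescence after stimulation buffer; % is set by controls: 0 for no effect and ±100 for the full control effect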
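Channel expression came from 3.1 mutant virus (1.77 x 10^8 /mL) applied to suspended U2OS cells for 4 h. Flux was tracked with FluxOr dye plus Red40 quencher, and kinetic rate constants normalized to controls.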
TRPML1 blocker: qHTS for Inhibitors of the Human Mucolipin Transient Receptor Potential 1 (TRPML1); TRPML1-inducible cells, Ca2+ dye fluorescence, FDSS; stronger effect = lower value; inhibition of EC80 agonist-evoked calcium signal; AID 624415, 2012; actives 0.02% (n = 390,000); activity change, negative = inhibition, % (concentration not given with the values); in the data active = activity change below about -50%; inconclusive = between about -30% and that limit;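 note: stimulus is agonist 54-4 at its EC80 concentration; % is set by controls: 0 for no effect and ±100 for the full control effect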
Target sequence (Q9GZU1 whole entry, looked up): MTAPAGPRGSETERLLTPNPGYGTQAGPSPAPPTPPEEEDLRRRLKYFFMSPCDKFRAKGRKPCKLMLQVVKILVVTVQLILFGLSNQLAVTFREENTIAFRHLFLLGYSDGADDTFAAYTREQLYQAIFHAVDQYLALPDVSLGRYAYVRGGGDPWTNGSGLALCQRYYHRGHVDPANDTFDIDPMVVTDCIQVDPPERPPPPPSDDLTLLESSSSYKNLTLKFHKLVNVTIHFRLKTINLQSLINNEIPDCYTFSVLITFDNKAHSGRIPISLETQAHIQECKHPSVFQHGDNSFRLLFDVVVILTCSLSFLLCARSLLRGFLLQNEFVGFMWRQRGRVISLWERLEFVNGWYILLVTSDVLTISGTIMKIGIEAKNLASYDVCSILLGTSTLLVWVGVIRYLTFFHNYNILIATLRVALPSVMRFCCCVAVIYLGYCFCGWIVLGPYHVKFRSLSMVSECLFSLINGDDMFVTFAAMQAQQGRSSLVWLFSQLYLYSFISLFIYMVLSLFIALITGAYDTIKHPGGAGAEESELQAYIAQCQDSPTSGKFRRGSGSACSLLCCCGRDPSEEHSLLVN
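TRPML1-DL cells, Tet-induced overnight (~16 h, 37 °C) at 1,500 cells/well, were loaded with Ca8 no-wash dye plus quencher for 45-90 min at room temperature. Compounds were pinned during FDSS kinetic reading; agonist 54-4 at EC80 (4 uM final) then added.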
TRHR ag: qHTS for Small Molecule Agonists and Allosteric Enhancers of Human TRH Receptor: Primary Screen for Agonists; Thyrotropin-releasing hormone receptor (Homo sapiens), P34981; TRHR cells, calcium flux fluo-8, FDSS agonist mode; activation, % at 2 µM; actives 0.18% (n = 360,000); in the data active = activation above about 30%; note: 0% is about no effect
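Agonist-mode FDSS calcium read (Ex 480/Em 530, 1 s cycles) in 1536-well TRHR cells with fluo-8 dye, after 10-cycle baseline and 23 nL compound addition; TRH at EC20 (10 nM final) added afterwards for the enhancer phase.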
KCNH2 WT inh: qHTS for Inhibitors of KCHN2 3.1: Wildtype qHTS | Voltage-gated inwardly rectifying potassium channel KCNH2 (Homo sapiens), Q12809 | U2OS, BacMam KCNH2, thallium flux FluxOr; stronger effect = lower value | activity change, % at 1.84 µM | actives 0.37% (n = 340,000);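 active = maximum activity change below -70%; inconclusive = maximum activity change between -70% and -50%; inactive = maximum activity change above -50%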; note: % is set by controls: 0 for no effect and ±100 for the full control effect
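U2OS cells were transduced with wild-type KCNH2 virus (2.03 x 10^8 / mL) for 4 h at room temperature, then cultured overnight at 37 C. Thallium flux was read with FluxOr dye. Rate constants were normalized to DMSO controls.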
TRHR PAM: qHTS for Small Molecule Agonists and Allosteric Enhancers of Human TRH Receptor: Primary Screen for Enhancers; enhancement, % at 2 µM; TRHR cells, fluo-8 calcium fluorescence, EC20 TRH enhancement; AID 493056, 2011; actives 0.66% (n = 360,000); Thyrotropin-releasing hormone receptor (Homo sapiens), P34981; in the data active = enhancement above about 30%; note: 0% is about no effect
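Enhancer read-out: after compound pinning and an initial kinetic agonist-mode read, an EC20 of TRH (10 nM final) was injected and fluo-8 calcium signal (Ex 480/Em 530) followed at 1 s/cycle for 100 cycles in TRHR-expressing cells.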
TRPML1 ag: qHTS for Agonists of the Human Mucolipin Transient Receptor Potential 1 (TRPML1) | actives 0.12% (n = 410,000) | activation, % (concentration not given with the values) | TRPML1-expressing cells, Ca2+ dye fluorescence, FDSS | AID 624414, 2012; in the data active = activation above about 50%; inconclusive = mostly about 30% to 49%; note: 0% is about no effect
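Calcium fluorescence on an FDSS kinetic reader gave the read-out. Tet-induced TRPML1-DL cells were plated overnight, dye-loaded (Ca8 with quencher, 45-90 min, room temperature, dark), then read 110 s after compound addition, and again 110 s after 4uM final 54-4 (EC80).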
* hit, by the source's call; ? = inconclusive; . = not tested or not shown.

SMILES	KCNH2 3.1 block	TRPML1 blocker	TRHR ag	KCNH2 WT inh	TRHR PAM	TRPML1 ag
COc1ccc(C)cc1S(=O)(=O)NCCC1=CCCCC1	1.8	-4.1	-1.1	-257.2*	-3.3	0.7
O=C(Nc1nnc(S(=O)(=O)N2CCCCCC2)s1)c1ccccc1Cl	-76.2*	-16.6	0.6	-3.8	0.4	-0.4
COC(=O)CNC(=O)CNC(=O)Nc1ccccc1Cl	-76.7*	15.1	0.4	-12.2	-2.9	-0.1
Cc1ccc(N(C)C(=O)CN2C(=O)CCc3cc(S(=O)(=O)N4CCOCC4)ccc32)cc1	.	4.0	0.2	.	-1.4	-0.1
Cc1ccc(C(c2nnnn2C(C)(C)C)N(Cc2ccco2)Cc2cccs2)cc1 (centres undefined)	-16.5	-9.1	0.7	-0.4	-2.8	60.1*
COc1ccc(OC)c(CCNC(=O)c2ccc(CS(=O)Cc3ccc(Cl)cc3)o2)c1 (centres undefined)	-4.1	-0.4	-0.1	-10.4	-12.2	-0.4
O=C(Cn1cncn1)NCCCc1ccccc1	6.1	9.1	0.1	-177.2*	0.8	0.0
O=C(OCc1csc(-c2ccccc2)n1)c1ccc(O)cc1	-80.1*	10.3	-0.1	-12.1	-2.5	-0.3
Cc1ccc(CNC(=O)C2CC(c3ccccc3C(F)(F)F)=NO2)cc1 (centres undefined)	-158.3*	-0.8	0.7	0.8	18.2	1.0
Cc1cccc(-n2ncc(C(=O)N3CCN(C4CCCCC4)CC3)c2C2CCN(C(=O)OC(C)(C)C)CC2)c1	.	?	4.8	.	-7.7	91.5*
CCCn1c(N)c(C(=O)CN2CCN(S(=O)(=O)c3cccc(Cl)c3)CC2)c(=O)[nH]c1=O	-72.6*	73.7	.	?	.	1.2
COC(=O)c1ccc2c(c1)C(=O)/C(=C/c1ccc(O)cc1)O2	7.3	23.2	30.7*	-6.9	-6.4	7.0
N#CC1(NC(=O)COC(=O)c2nccnc2N)CCCCC1	4.2	-1.6	-0.4	-202.1*	-0.6	-0.2
Cc1ccc(NC(=O)CN(C)C(=O)COC(=O)c2nc3nccc(C)n3n2)cc1	-7.0	-2.0	-1.5	0.4	6.6	0.4
O=C(Nc1nc2ccccc2[nH]1)c1ccc(F)cc1	-97.3*	-2.9	0.6	5.4	2.6	0.8
COc1nc(N2CCOCC2)nc(C)c1[N+](=O)[O-]	15.7	-17.8	0.4	-107.4*	3.4	-0.2
CC(=O)N1c2ccc(S(=O)(=O)N3CCN(c4ccc(C)cc4C)CC3)cc2CC1C (centres undefined)	.	2.6	-0.7	.	8.9	3.4
CC(C)C(=O)Nc1c2c(nn1-c1ccc(F)cc1)CS(=O)(=O)C2	-108.9*	-29.7	0.1	-7.6	3.6	0.1
N#Cc1nc(Nc2cccc3ccccc23)nc(NC2CCCC2)n1	.	.	2.0	.	-6.1	.
CCN1C2=NCCCN2c2ccccc21	-0.8	-4.9	-0.1	4.4	-3.9	0.7
CC1(C)Cc2c(cnn2-c2cccc(F)c2)C(NC(=O)c2ccc[n+]([O-])c2)C1 (centres undefined)	16.8	5.8	-0.2	5.3	31.5*	0.2
NC(=O)c1ccc(Oc2ccc(Cl)c3ccccc23)c([N+](=O)[O-])c1	-9.8	17.9	-0.1	-9.4	30.7*	0.8
Cc1c2cnn(CC(=O)NC(C)C)c(=O)c2c(C)n1Cc1cccc(Cl)c1	.	-0.1	-0.1	.	0.9	-0.4
CCOC(=O)N1CCC(Nc2nc(OC)nc(OC)n2)CC1	10.8	-5.8	-0.1	-1.8	-0.1	-1.0
Cc1nc(N2CCOCC2)nc(OCCN2CCOCC2)c1[N+](=O)[O-]	.	1.5	-0.8	-1.4	9.9	-0.2
SMILES	KCNH2 3.1 block	TRPML1 blocker	TRHR ag	KCNH2 WT inh	TRHR PAM	TRPML1 ag
C[C@H](CO)N1C[C@H](C)[C@@H](CN(C)S(=O)(=O)c2cccs2)Oc2c(NS(=O)(=O)c3ccc(F)cc3)cccc2C1=O	13.9	-20.6	.	-7.9	.	1.1
COC(=O)c1sc(S(=O)(=O)N2CCCCC2)c(C(=O)OC)c1C	-186.9*	-1.9	-0.9	-0.7	-2.1	-0.2
COc1ccccc1N1C(=O)C2C(C(=O)c3ccccc3)=NN(c3ccc(C)cc3)C2C1=O (centres undefined)	-24.5	4.5	31.0*	-18.9	-1.1	16.8
CCC(=O)Nc1ccc(Nc2ccccc2)cc1	2.2	22.7	0.1	-82.4*	2.7	-0.7
COc1ccccc1-c1coc2c(CN3CCOCC3)c(O)ccc2c1=O	4.6	-3.3	-0.2	-1.1	1.0	-0.6
Cc1ccc(NC(=O)c2ccc3c(c2)S(=O)(=O)c2ccccc2C3=O)cc1S(=O)(=O)N1CCOCC1	-190.4*	7.9	-1.1	-136.3*	-2.3	0.4
CC1CCN(C(=O)C(C)OC(=O)CSc2ccc([N+](=O)[O-])cc2)CC1 (centres undefined)	22.3	6.4	-0.4	-0.3	2.2	0.1
O=C(Cc1ccccc1)Nc1sc2c(c1C(=O)Nc1ccccc1)CCCCC2	.	-7.5	1.1	.	6.9	3.0
CC(C)(C)n1ncc2c(=O)n(Cc3c(F)cc(Cl)cc3F)cnc21	.	-14.0	.	.	.	1.6
O=C(CN(Cc1ccccc1)C(=O)c1cccc([N+](=O)[O-])c1)Nc1c(Cl)cc(Cl)cc1Cl	-86.8*	-2.7	0.2	6.7	-10.4	5.7
CC(=O)c1cccc(NC(=O)C(C)OC(=O)c2ccc(S(C)(=O)=O)c([N+](=O)[O-])c2)c1 (centres undefined)	.	.	.	.	.	-1.0
CC1CCN(c2ccc(NC(=O)Cc3ccccc3)cc2)CC1	-2.1	-50.9*	-0.4	-7.9	0.7	-0.2
O=S(=O)(Nc1cc(F)ccc1F)c1cccc2nonc12	5.9	-13.2	-0.1	6.0	3.9	-0.6
Cn1nnnc1SCC(=O)Nc1nc2c(F)c(F)c(F)cc2s1	-0.1	-6.9	.	-4.0	.	0.5
Cc1cc2c(s1)c1cnn(Cc3ccc(Br)cc3)c(=O)c1n2C	.	.	-2.3	.	-1.4	.
COC(=O)c1cc(S(=O)(=O)N2CCN(c3ccccc3)CC2)c[nH]1	-24.3	29.2	0.8	-13.0	-2.5	-0.3
O=C(Nc1ccc(C(F)(F)F)cc1)C1CCCCN1S(=O)(=O)c1ccccc1 (centres undefined)	-14.0	38.2	0.4	-3.7	-6.0	2.1
C[C@H](NC(=O)c1ncn2c1C(=O)NC[C@H]2C)C(=O)OC(C)(C)C	21.2	.	.	6.1	.	.

Compound activity as filed in PubChem BioAssay.
